Several values for one entry are separate records, joined by “and”; a condition that tells them apart may be missing. Equal values may be shown once. The whole screen tested about 5,500 compounds, of which about 2,000 (36%) were called active. Another 18% or so got no clear call; they are omitted. Cut-off read from the data, not from the text of the source: active = normalized growth mostly below about 0.91 (no sharp cut-off); inconclusive = no clear call, values can overlap the other calls; inactive = mostly above about 0.92. Some of the results follow.
Experiment: chemical genetic growth profiling, strain panel (AID 1159580);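 note: tested at 20 µM; growth read once vehicle control cultures reached saturation at 30 °C; 1 = growth at the plate median or of vehicle wells; lower values mean less growth of the strain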
Settings: S. cerevisiae deletion strains, growth OD

Measured: normalized growth

CNCCCC12CCC(c3ccccc31)c1ccccc12
active: locus YAL026C, strain drs2, stronger effect = lower value 0.768
inactive: locus YAL013W, strain DEP1, stronger effect = lower value 0.974 and 1.01 | locus YAL021C, strain ccr4, stronger effect = lower value 0.931 | locus YAL030W, strain snc1, stronger effect = lower value 0.999 | locus YAL040C, strain CLN3, stronger effect = lower value 1 | locus YBL061C, strain skt5, stronger effect = lower value 0.979 | locus YBR009C, strain hhf1, stronger effect = lower value 0.992 | locus YBR021W, strain FUR4, stronger effect = lower value 0.948 | locus YBR023C, strain chs3, stronger effect = lower value 0.957 | locus YBR171W, strain sec66, stronger effect = lower value 0.99 | locus YBR229C, strain ROT2, stronger effect = lower value 0.974 | locus YBR231C, strain swc5, stronger effect = lower value 0.956 | locus YBR279W, strain paf1, stronger effect = lower value 0.971 | locus YCL011C, strain gbp2, stronger effect = lower value 0.963 | locus YCL016C, strain dcc1, stronger effect = lower value 0.976 | locus YCL029C, strain bik1, stronger effect = lower value 0.994 | locus YCL061C, strain MRC1 (second series), stronger effect = lower value 0.999 | locus YCL069W, strain vba3, stronger effect = lower value 1.01 | locus YCR088W, strain abp1, stronger effect = lower value 0.998 | locus YDL005C, strain med2, stronger effect = lower value 0.972 | locus YDL035C, strain GPR1, stronger effect = lower value 0.998 | locus YDL040C, strain nat1, stronger effect = lower value 0.989 | locus YDL074C, strain BRE1, stronger effect = lower value 0.97 | locus YDL101C, strain DUN1, stronger effect = lower value 0.981 | locus YDL134C, strain PPH21, stronger effect = lower value 0.984 | locus YDL185W, strain tfp1, stronger effect = lower value 0.978 | locus YDL192W, strain arf1, stronger effect = lower value 0.991 | locus YDR001C, strain nth1, stronger effect = lower value 0.975 | locus YDR069C, strain doa4, stronger effect = lower value 0.918 | locus YDR101C, strain arx1, stronger effect = lower value 1.01 | locus YDR137W, strain rgp1, stronger effect = lower value 1.02 | locus YDR159W, strain sac3, stronger effect = lower value 0.95 | locus YDR162C, strain NBP2, stronger effect = lower value 0.996 | locus YDR195W, strain ref2 1.03 | locus YDR297W, strain sur2, stronger effect = lower value 0.975 | locus YDR318W, strain mcm21, stronger effect = lower value 0.973 | locus YDR334W, strain swr1, stronger effect = lower value 0.995 | locus YDR335W, strain msn5, stronger effect = lower value 0.982 | locus YDR363W, strain ESC2, stronger effect = lower value 1.01 | locus YDR388W, stronger effect = lower value 0.983 | locus YDR392W, strain spt3, stronger effect = lower value 0.999 | locus YDR502C, strain sam2, stronger effect = lower value 0.976 | locus YEL003W, strain gim4, stronger effect = lower value 0.978 | locus YEL037C, strain rad23, stronger effect = lower value 0.997 | locus YEL061C, strain CIN8 (second series), stronger effect = lower value 0.975 | locus YEL061C, strain CIN8, stronger effect = lower value 1.01 | locus YER002W, strain NOP16, stronger effect = lower value 1 | locus YER015W, strain faa2, stronger effect = lower value 0.978 | locus YER016W, strain bim1, stronger effect = lower value 0.996 | locus YER110C, stronger effect = lower value 0.989 | locus YER111C, strain swi4, stronger effect = lower value 0.995 | locus YER155C, strain BEM2 (second series), stronger effect = lower value 0.977 | locus YER155C, strain BEM2, stronger effect = lower value 1.01 | locus YER167W, strain BCK2, stronger effect = lower value 0.989 | locus YFR010W, strain ubp6, stronger effect = lower value 0.982 | locus YGL078C, strain dbp3, stronger effect = lower value 0.99 | locus YGL086W, strain mad1, stronger effect = lower value 0.969 | locus YGL167C, strain pmr1, stronger effect = lower value 1 | locus YGL173C, strain kem1, stronger effect = lower value 0.993 | locus YGL227W, strain vid30, stronger effect = lower value 1 | locus YGL240W, strain doc1, stronger effect = lower value 0.989 | locus YGL248W, strain PDE1, stronger effect = lower value 0.964 | locus YGL253W, strain hxk2, stronger effect = lower value 0.988 | locus YGR135W, strain pre9, stronger effect = lower value 0.94 | locus YGR229C, strain SMI1, stronger effect = lower value 0.941 and 0.953 | locus YGR252W, strain gcn5, stronger effect = lower value 0.841 | locus YHR013C, strain ard1, stronger effect = lower value 0.976 | locus YHR027C, strain rpn1, stronger effect = lower value 0.96 | locus YHR030C, strain SLT2, stronger effect = lower value 0.997 and 1.01 | locus YHR079C, strain IRE1 (second series), stronger effect = lower value 0.997 | locus YHR079C, strain IRE1, stronger effect = lower value 1.01 | locus YHR094C, strain hxt1, stronger effect = lower value 0.997 | locus YHR129C, strain ARP1, stronger effect = lower value 0.995 | locus YHR142W, strain chs7, stronger effect = lower value 0.91 | locus YHR200W, strain rpn10, stronger effect = lower value 0.991 | locus YIL066C, strain RNR3, stronger effect = lower value 0.992 | locus YIL073C, strain SPO22, stronger effect = lower value 0.918 | locus YIL125W, strain kgd1, stronger effect = lower value 0.981 | locus YIR030C, strain dcg1, stronger effect = lower value 0.99 | locus YJL092W, strain hpr5, stronger effect = lower value 0.971 | locus YJL095W, strain BCK1 (second series), stronger effect = lower value 0.973 | locus YJL095W, strain BCK1, stronger effect = lower value 0.941 and 0.998 | locus YJL115W, strain asf1, stronger effect = lower value 0.97 | locus YJL129C, strain trk1, stronger effect = lower value 1.01 | locus YJL134W, strain LCB3, stronger effect = lower value 0.982 | locus YJL154C, strain vps35, stronger effect = lower value 0.975 | locus YJL164C, strain tpk1, stronger effect = lower value 0.989 | locus YJL166W, strain qcr8, stronger effect = lower value 0.958 | locus YJL168C, strain set2, stronger effect = lower value 0.998 | locus YJL187C, strain SWE1 (second series), stronger effect = lower value 0.979 | locus YJL187C, strain SWE1, stronger effect = lower value 0.973 | locus YJR043C, strain POL32, stronger effect = lower value 1.01 | locus YJR066W, strain TOR1, stronger effect = lower value 0.949

— PubChem BioAssay AID1159580 (chemical genetic matrix, 2015)
